Data on 5 compounds can be found in PubChem BioAssay.

Assay [1] relates to PRMT1 (protein arginine N-methyltransferase 1). Put plainly: PRMT1 binders on small-molecule microarrays, primary screen, biochemical, small-molecule microarray, 635 nm fluorescence (AID 1088).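 Note: binding of Prmt1 protein to compounds spotted on small-molecule microarray slides.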 The note with it: small-molecule microarray binding, higher = more signal.
Assay [2] can be described thus: yeast growth modulation, basal conditions, primary screen, YJM789 clinical isolate, OD600, 24 h (AID 1089).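 Note: growth of clinical yeast isolate S. cerevisiae YJM 789 seeded 1000 cells per well; test concentration not given here.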 The note with it: S. cerevisiae YJM789 growth, higher = more signal, called active from +8 up or from −8 down.
A short description of assay [3]: fission yeast growth modulation, primary screen, strain 972, OD600, 24 h, no modulator (AID 1090).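 Note: basal condition with compound alone and no growth modifier present; test concentration not given here.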 The conditions noted are these: S. pombe 972 growth, higher = more signal, called active from +8 up or from −8 down.
The nature of assay [4]: S. cerevisiae growth modulation with rapamycin, primary screen, strain BY4716, OD600, 96 h (AID 1091). Note: test concentration not given here. The conditions noted are these: higher = more signal, called active from +8 up or from −8 down.
For assay [5], the target named is Torsin-1A-interacting protein 2 (Homo sapiens) (UniProt Q8NFQ8). Put plainly: LULL1 binders on small-molecule microarray, primary screen, cell lysate, human LULL1 lysate, 635/667 nm fluorescence (AID 1092).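 Note: probe is lysate of COS7 cells overexpressing human LULL1; score merges per-feature 667 nm fluorescence with signal-to-noise.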 The note with it: hLULL1 lysate binding, 635 nm fluorescence, higher = more signal.
Chain of Torsin-1A-interacting protein 2 (Homo sapiens) (Q8NFQ8 whole entry, looked up): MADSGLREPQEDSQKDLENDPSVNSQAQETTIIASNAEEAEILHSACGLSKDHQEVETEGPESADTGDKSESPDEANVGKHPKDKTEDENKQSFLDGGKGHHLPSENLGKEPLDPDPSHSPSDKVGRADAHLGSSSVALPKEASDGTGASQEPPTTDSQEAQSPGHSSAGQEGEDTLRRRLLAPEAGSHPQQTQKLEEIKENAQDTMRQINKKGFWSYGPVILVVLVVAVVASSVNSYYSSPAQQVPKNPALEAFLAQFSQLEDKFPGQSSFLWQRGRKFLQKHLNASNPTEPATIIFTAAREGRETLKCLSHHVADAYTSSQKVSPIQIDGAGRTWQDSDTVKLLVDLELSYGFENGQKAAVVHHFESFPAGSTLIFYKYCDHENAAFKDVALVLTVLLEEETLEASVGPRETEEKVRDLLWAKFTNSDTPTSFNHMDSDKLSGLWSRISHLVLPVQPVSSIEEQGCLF
A short description of assay [6]: E. coli growth modulation, two-sided OD650, primary screen, E. coli filamentation project, strain DRC41, 24 h (AID 1093).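 Note: MC1000 strain lacking acrAB efflux and sulA so SOS filamentation is blocked; test concentration not given here.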 The conditions noted are these: OD650, 24 h, higher = more signal, called active from +8 up or from −8 down.
The nature of assay [7]: small-molecule microarray binders of probe aLefty2, primary screen, biochemical, biotinylated probe, 635/667 nm fluorescence (AID 1094).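 Note: score merges spot fluorescence near 667 nm with spot signal-to-noise ratio.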 The note with it: higher = more signal.
The test system of assay [8] is Noggin (protein binding on small-molecule microarray). Description: Noggin binders on small-molecule microarray, primary screen, biochemical, 635/667 nm fluorescence (AID 1095).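 Note: score merges 667 nm feature fluorescence with signal to noise over triplicate slides.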 The note with it: 635 nm fluorescence, higher = more signal.
The target in assay [9] is Neurogenic locus notch homolog protein 3 (Homo sapiens) (UniProt Q9UM47). Put plainly: NOTCH3 binders on small-molecule microarray, primary screen, biochemical, 635/667 nm fluorescence (AID 1096). The conditions noted are these: NOTCH3 binding, 635 nm fluorescence, higher = more signal.
Chain of Neurogenic locus notch homolog protein 3 (Homo sapiens) (Q9UM47 whole entry, looked up): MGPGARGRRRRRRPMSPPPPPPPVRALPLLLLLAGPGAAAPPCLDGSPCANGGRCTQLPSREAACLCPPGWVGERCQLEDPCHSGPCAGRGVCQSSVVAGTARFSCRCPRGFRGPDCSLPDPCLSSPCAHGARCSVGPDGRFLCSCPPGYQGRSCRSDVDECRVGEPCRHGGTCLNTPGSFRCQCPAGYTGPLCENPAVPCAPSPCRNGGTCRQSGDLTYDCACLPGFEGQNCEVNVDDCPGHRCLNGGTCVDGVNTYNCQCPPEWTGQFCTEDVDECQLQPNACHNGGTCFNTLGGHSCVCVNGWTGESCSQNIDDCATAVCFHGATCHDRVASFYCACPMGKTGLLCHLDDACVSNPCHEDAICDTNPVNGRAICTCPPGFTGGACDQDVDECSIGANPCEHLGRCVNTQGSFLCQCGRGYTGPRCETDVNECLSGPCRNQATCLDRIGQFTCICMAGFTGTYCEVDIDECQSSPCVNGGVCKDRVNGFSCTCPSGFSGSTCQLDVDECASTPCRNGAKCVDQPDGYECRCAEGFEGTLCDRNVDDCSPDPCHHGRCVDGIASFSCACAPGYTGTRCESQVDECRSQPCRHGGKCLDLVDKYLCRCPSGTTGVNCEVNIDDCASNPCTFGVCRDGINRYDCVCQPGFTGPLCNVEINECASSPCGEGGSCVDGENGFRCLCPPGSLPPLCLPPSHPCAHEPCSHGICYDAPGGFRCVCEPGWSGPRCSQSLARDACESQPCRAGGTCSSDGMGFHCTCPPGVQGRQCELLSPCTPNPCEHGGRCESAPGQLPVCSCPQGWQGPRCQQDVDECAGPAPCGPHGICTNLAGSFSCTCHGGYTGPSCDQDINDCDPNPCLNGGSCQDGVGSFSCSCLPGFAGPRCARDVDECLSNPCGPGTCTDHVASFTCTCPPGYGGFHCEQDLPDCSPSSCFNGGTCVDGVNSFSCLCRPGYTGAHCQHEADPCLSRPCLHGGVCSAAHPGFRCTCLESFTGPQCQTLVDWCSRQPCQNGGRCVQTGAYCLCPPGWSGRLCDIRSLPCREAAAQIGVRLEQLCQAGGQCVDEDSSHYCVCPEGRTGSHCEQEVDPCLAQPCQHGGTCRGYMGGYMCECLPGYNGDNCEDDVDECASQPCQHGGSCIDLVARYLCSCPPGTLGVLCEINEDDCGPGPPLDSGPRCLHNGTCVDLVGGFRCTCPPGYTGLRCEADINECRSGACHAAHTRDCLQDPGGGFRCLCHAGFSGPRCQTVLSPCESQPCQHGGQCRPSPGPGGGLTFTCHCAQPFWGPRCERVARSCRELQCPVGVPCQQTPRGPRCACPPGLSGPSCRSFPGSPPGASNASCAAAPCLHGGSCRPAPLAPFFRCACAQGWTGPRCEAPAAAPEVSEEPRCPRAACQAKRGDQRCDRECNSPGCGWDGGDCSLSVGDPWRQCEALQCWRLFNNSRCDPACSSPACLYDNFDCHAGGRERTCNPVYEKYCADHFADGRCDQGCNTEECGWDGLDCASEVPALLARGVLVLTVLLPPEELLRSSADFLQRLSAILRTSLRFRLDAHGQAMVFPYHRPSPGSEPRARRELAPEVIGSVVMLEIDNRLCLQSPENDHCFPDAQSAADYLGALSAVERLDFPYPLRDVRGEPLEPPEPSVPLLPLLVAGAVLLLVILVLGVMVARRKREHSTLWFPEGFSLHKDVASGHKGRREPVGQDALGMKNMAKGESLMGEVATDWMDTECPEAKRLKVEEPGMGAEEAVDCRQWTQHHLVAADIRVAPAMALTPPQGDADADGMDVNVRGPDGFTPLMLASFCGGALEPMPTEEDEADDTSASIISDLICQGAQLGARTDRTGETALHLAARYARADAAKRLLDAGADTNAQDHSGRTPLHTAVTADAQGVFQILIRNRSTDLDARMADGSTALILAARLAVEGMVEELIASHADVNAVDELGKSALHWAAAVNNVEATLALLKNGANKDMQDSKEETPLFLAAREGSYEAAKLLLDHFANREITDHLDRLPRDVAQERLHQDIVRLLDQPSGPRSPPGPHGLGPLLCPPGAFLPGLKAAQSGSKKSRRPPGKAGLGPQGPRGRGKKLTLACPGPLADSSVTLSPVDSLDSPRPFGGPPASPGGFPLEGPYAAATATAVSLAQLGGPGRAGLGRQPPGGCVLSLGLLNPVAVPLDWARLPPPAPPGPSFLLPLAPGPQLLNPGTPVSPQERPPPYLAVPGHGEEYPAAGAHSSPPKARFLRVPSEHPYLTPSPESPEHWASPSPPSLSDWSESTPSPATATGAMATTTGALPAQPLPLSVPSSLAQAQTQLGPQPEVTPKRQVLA
The nature of assay [10]: small-molecule microarray binders of probe aEGFR, primary screen, biochemical, biotinylated probe, 635/667 nm fluorescence (AID 1097).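 Note: probe is a biotinylated anti-EGFR antibody binding compounds printed on slides; score combines fluorescence near 667 nm and signal to noise of each spot.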 The note with it: higher = more signal.
For assay [11], the system named is Plasmodium falciparum Sir2 (PF13_0152, Sir2A). Put plainly: pfSir2 binders on small-molecule microarrays, primary screen, biochemical, small-molecule microarray, 635 nm fluorescence (AID 1098).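 Note: score merges spot fluorescence intensity with its signal-to-noise ratio.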 The conditions noted are these: small-molecule microarray binding, fluorescence 635 nm; higher = more signal.
Assay [12] is described as follows: small-molecule microarray binders of probe aDKK1, primary screen, biochemical, biotinylated probe, 635/667 nm fluorescence (AID 1099).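 Note: score merges 667nm spot fluorescence with signal to noise across triplicate slides; reference of the scale not given here.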 The conditions noted are these: higher = more signal.
Assay [13] in a line: small-molecule microarray binders of probe aCHRDL2, primary screen, biochemical, biotinylated probe, 635/667 nm fluorescence (AID 1100). The conditions noted are these: higher = more signal.
Assay [14] can be described thus: splicing luciferase reporter signal modulators, primary screen, spliceosome inhibition project, cell-based, HEK293, splice +/- reporter (AID 1101).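 Note: HEK293 cells carrying a splicing-competent luciferase reporter gene; test concentration not given here.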 The note with it: luminescence, 24 h, higher = more signal, called active from +8 up or from −8 down. (In general: In a reporter assay the amount or activity of a reporter protein is the signal.)
The target in assay [15] is Fibroblast growth factor 10 (Homo sapiens) (UniProt O15520). Description: FGF10 binders on small-molecule microarrays, primary screen, biochemical, small-molecule microarray, 635 nm fluorescence (AID 1102). The conditions noted are these: FGF10 binding, fluorescence 635 nm, higher = more signal.
Chain of Fibroblast growth factor 10 (Homo sapiens) (O15520 whole entry, looked up): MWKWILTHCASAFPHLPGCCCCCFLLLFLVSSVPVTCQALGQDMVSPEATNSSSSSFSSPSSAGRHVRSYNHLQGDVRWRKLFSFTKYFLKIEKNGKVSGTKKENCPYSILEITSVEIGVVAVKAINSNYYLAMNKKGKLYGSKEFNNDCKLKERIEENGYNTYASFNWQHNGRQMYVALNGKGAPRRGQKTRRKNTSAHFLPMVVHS
The subject of assay [16] is glycogen synthase kinase-3 (GSK3A per assay name; protocol says GSK3B). Description: GSK3 binders on small-molecule microarrays, primary screen, biochemical, small-molecule microarray, 635 nm fluorescence, GSK3A (AID 1103). Note: the record names both GSK3A and GSK3B. The conditions noted are these: small-molecule microarray binding, fluorescence 635 nm; higher = more signal.
Assay [17] has as its target Epidermal growth factor receptor (Homo sapiens) (UniProt P00533). Description: EGFR binders on small-molecule microarrays, primary screen, biochemical, small-molecule microarray, 635 nm fluorescence (AID 1104).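 Note: score merges 667 nm emission intensity with spot signal to noise over triplicate slides.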 The note with it: EGFR binding, higher = more signal.
Assay [18] concerns the target Follistatin-related protein 3 (Homo sapiens) (UniProt O95633). Put plainly: FSTL3 binders on small-molecule microarrays, primary screen, biochemical, small-molecule microarray, 635 nm fluorescence (AID 1105).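 Note: score merges emission near 667 nm and signal to noise per printed spot across three slides.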 The conditions noted are these: FSTL3 binding, higher = more signal.
Assay [19] addresses Dickkopf-related protein 1 (Homo sapiens) (UniProt O94907). Put plainly: DKK1 binders on small-molecule microarrays, primary screen, biochemical, small-molecule microarray, 635 nm fluorescence scan (AID 1106).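 Note: score merges emission near 667 nm with signal to noise over three replicate slides.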 The conditions noted are these: DKK1 binding, higher = more signal.
The subject of assay [20] is Inhibin beta A chain (activin A). Put plainly: INHBA (activin A) binders on microarrays, primary screen, biochemical, small-molecule microarray, 635 nm fluorescence scan (AID 1107).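 Note: mouse activin A protein probed at 4.33 µg/mL on printed slides; score merges bound-protein fluorescence near 667 nm with spot signal-to-noise.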 The conditions noted are these: small-molecule microarray binding, higher = more signal.

Activity calls are given as the source filed them.

Chain of Dickkopf-related protein 1 (Homo sapiens) (O94907 whole entry, looked up): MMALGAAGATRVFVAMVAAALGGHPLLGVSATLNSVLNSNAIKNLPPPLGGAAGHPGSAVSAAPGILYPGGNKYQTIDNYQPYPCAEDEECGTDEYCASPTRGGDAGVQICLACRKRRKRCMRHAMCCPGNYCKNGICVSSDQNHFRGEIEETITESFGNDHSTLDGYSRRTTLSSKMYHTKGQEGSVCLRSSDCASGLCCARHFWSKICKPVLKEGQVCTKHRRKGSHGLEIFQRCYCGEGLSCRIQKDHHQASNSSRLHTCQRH
Chain of Follistatin-related protein 3 (Homo sapiens) (O95633 whole entry, looked up): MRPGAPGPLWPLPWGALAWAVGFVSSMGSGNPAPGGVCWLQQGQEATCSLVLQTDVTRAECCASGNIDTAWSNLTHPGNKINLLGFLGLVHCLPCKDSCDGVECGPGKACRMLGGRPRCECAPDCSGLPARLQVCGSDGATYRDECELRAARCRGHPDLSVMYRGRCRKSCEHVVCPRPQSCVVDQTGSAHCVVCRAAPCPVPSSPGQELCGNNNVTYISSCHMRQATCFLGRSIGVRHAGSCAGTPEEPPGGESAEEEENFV
Chain of Epidermal growth factor receptor (Homo sapiens) (P00533 whole entry, looked up): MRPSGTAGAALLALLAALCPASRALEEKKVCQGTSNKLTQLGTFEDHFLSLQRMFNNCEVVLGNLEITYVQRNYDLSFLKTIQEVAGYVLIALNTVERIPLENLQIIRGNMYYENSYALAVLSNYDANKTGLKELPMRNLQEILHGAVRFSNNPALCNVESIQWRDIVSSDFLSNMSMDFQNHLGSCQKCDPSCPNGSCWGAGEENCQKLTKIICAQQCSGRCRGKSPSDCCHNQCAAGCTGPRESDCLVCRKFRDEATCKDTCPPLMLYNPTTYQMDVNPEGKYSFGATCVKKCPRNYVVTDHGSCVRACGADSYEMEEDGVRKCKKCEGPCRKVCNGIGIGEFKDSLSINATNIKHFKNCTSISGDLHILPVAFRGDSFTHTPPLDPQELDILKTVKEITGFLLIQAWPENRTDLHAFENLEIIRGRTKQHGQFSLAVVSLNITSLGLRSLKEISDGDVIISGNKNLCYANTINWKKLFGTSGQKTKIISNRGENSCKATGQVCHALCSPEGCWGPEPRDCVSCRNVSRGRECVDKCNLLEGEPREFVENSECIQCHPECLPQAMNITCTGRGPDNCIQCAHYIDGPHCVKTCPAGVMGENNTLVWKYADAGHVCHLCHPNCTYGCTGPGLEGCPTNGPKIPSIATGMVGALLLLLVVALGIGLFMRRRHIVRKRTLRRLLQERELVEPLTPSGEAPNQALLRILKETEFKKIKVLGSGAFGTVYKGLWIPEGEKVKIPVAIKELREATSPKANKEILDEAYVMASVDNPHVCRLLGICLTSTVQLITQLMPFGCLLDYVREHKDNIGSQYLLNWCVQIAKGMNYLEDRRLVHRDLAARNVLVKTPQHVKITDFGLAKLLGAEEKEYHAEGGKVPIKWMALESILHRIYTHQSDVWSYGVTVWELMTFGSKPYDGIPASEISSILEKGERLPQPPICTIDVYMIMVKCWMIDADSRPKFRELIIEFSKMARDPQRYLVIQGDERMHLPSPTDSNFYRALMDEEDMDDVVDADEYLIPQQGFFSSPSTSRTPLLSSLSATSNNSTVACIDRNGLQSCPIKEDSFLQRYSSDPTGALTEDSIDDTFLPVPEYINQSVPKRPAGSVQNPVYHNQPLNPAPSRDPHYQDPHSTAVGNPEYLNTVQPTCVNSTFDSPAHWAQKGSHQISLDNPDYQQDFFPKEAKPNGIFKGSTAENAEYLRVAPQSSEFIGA

In the case of `C=C(C)c1cc2c(c(CCCCCC)n1)[Si](C(C)C)(C(C)C)OC2`, the composite z-score in [1] was -0.293; in [5], -1.03; in assay [7], -0.193; in [8] it was -0.714; in assay [9], -0.64; in assay [10], -0.287. Also, the composite z-score in [11] is -0.491; in [12], -0.304; in [13], 0.149; in assay [15], -1.04; in assay [16], -1.18; in assay [17] it was -1.01. Besides, the results for the composite z-score in [18], in assay [19] and in [20] were -1.24, -1.31 and 0.138, respectively. For the same compound, the z-score in assay [2] was 1.21 (inactive); in assay [3], 0.653 (inactive); in assay [4] it was -0.9 (inactive); in assay [6] it was -1.17 (inactive); in [14], -0.392 (inactive).
In the case of `COC(=O)[C@@]1(Cc2ccc(OC)cc2)[C@H]2c3cc(C(=O)N(C)C)n(CCO)c3C[C@H]2CN1C(=O)c1ccccc1`, the composite z-score in assay [1] is -1.15; in assay [5] it was 1.96; in assay [7], 0.333; in [8], -1.13; in assay [9] it was -0.175; in [10] it was -0.0521. In addition, the composite z-score in assay [11] is 0.137; in assay [12], 1.14; in assay [13], 1.27; in [15], 0.0882; in assay [16], -0.402; in [17] it was -0.735. Also, the composite z-score in [18] was -0.42; in assay [19] it was -1.18; in [20], 1.07. Further, the z-score in assay [2] was -0.809 (inactive); in assay [3], 0.142 (inactive); in assay [4] it was -0.14 (inactive); in assay [6], -0.285 (inactive); in [14] it was 0.994 (inactive).
`COc1ccc([Si](C)(C)[C@H]2[C@H](CC(=O)N(CCO)Cc3ccccc3)O[C@@]3(C(=O)N(Cc4cccc(N5CCOC5=O)c4)c4ccccc43)[C@@H]2C)cc1`: the composite z-score in assay [1] was 1.56; in [5] it was 1.35; in assay [7], -0.0724; in assay [8] it was 0.722; in assay [9], 0.403; in [10] it was -0.167. Moreover, the composite z-score was 1.18 in assay [11]; -0.21 in [12]; 0.0284 in [13]; 0.0549 in assay [15]; 0.616 in assay [16]; 0.232 in assay [17]. Also, the composite z-score in [18] came to 0.324; in assay [19], 0.179; in assay [20], 0.81. Also, the z-score in assay [2] is -0.0337 (inactive); in assay [3], -0.166 (inactive); in assay [4] it was 3.02 (inactive); in assay [6] it was 1.17 (inactive); in [14], -2.44 (inactive).
`Cc1ccccc1C(O)C1C=CC2C(=O)N(C)C(=O)C2N1N(c1ccccc1)c1ccccc1` (stereo not given): the composite z-score in assay [1] is -0.437; in [5], -0.604; in assay [7], 0.756; in assay [8] it was -0.177; in assay [9] it was -0.899; in [10] it was 0.409. Further, the composite z-score is -0.167 in assay [11]; 0.858 in assay [12]; 0.11 in [13]; 0.362 in [15]; -0.401 in assay [16]; 0.304 in assay [17]. Moreover, the figures for the composite z-score in assay [18], in [19] and in assay [20] were 0.0459, 0.119 and 1.33, respectively. The z-score is 0.787 (inactive) in assay [2]; 0.503 (inactive) in assay [3]; 0.753 (inactive) in assay [4]; -0.717 (inactive) in assay [6]; 0.595 (inactive) in assay [14].
As for `Cc1ccc(S[C@]2(C(=O)NCCCN(C)C)CC(=O)N(C3CCCCC3)[C@@H]2c2ccc(CO)cc2)cc1`, the composite z-score in [1] was -0.0316; in assay [5] it was 0.555; in assay [7], 0.0321; in assay [8] it was -0.561; in [9] it was -0.662; in assay [10], -0.106. Also, the composite z-score in assay [11] was -0.0346; in assay [12], 0.348; in [13], 0.893; in assay [15] it was -0.89; in assay [16], -0.464; in assay [17] it was -0.674. Besides, the composite z-score in assay [18] is -0.811; in assay [19], -0.774; in [20], 0.83. The z-score in assay [2] was -0.96 (inactive); in assay [3] it was -2.22 (inactive); in assay [4], -0.655 (inactive); in assay [6], 0.457 (inactive); in assay [14], 0.104 (inactive).
